Screens as filed in PubChem BioAssay.
Peg3 prom inh = Peg3 promoter-driven luciferase inhibitors, primary screen, cell-based, HeLa, luciferase luminescence; HeLa PEG-Prom luciferase reporter, overnight; inhibition, % at 20 µM; 1.7% of 360,000 active; AID 588405, 2011;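 active means inhibition of at least 50% at 20 µM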
MITF TRPM1 inh = inhibitors of MITF-dependent TRPM1 promoter reporter, primary screen, cell-based, SK-MEL-5, single point, luciferase. SK-MEL-5 TRPM1 promoter luciferase, 24 h. inhibition, % at 12.5 µM. 0.83% of 330,000 active. AID 488899, 2010;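 active means mean inhibition across replicates of 60% or more, whatever share of single replicates reaches that level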
KKLEB tox = cytotoxicity in KKLEB CF airway cells, primary screen, cytotoxicity control for CF NF-kB inhibitor project, cell-based, uHTS, fluorescence assay plates. activity change (cytotoxicity), % at 5 µM. KKLEB CF airway cells viability, ATPlite luminescence, overnight; active compounds read low; cells stimulated with P. aeruginosa culture filtrate. 0.36% of 360,000 active;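 active means corrected activity change at or below -50% at 5 µM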
CF NFkB block = inhibitors of PAF-induced NF-kB signaling, primary screen, cell-based, GFP fluorescence, uHTS. inhibition, % at 5 µM. KKLEB NF-kB-GFP reporter, GFP fluorescence overnight. AID 588850, 2011. 0.86% of 360,000 active;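 active means at least 50% inhibition at 5 µM, scaled per plate between neutral and stimulator controls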;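 further: PAF is a Pseudomonas aeruginosa culture filtrate used as stimulus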
HIF-2a inh = HIF-2a reporter inhibitors, primary screen, luminescence, 786-0 RCC cells; 786-0 RCC cells HIF-2a reporter, luciferase luminescence, overnight; inhibition, % at 18.8 µM; 0.72% of 360,000 active; AID 624352, 2012;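 active means inhibition of the luminescence signal of 40% or more relative to plate controls, in a single-dose primary screen at 18.75 µM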
Shn3 inh set2 = reduction of Shn3 3'UTR firefly luciferase signal, primary screen, Schnurri-3 inhibitor project, cell-based, Clone20 osteoblasts, set 2 | Clone20 osteoblast Shn3 3'UTR firefly luciferase, 24 h | inhibition, % at 12.5 µM | 0.52% of 360,000 active;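 active means mean inhibition of at least 75% with every replicate also reaching 75%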
Mdm2 MdmX conf = retested Mdm2-MdmX interaction blockers, confirmation, cell-based, luminescence, single concentration, set 2; inhibition, % at 8 µM; AID 504601, 2011; SaOS-2 split-luciferase Mdm2/MdmX complementation; shares compounds with HIF-2a inh; 99% of 740 active;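 active means mean inhibition of the luminescence signal across two replicates at or above 26 percent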
Target sequence (O15151 whole entry, looked up): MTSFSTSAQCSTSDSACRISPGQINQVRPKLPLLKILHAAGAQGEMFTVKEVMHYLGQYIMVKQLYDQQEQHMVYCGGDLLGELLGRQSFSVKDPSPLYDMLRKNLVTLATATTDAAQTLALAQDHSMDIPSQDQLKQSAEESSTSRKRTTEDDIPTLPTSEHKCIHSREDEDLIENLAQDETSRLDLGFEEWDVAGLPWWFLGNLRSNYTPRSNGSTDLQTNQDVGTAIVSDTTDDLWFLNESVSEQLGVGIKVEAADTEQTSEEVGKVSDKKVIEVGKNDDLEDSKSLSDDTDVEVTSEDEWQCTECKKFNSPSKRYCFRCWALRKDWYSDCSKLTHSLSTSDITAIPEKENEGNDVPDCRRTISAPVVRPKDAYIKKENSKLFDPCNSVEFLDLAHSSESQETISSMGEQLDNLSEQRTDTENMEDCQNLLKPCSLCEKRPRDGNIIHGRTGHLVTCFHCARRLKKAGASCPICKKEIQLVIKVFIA
Target sequence (Q00987 whole entry, looked up): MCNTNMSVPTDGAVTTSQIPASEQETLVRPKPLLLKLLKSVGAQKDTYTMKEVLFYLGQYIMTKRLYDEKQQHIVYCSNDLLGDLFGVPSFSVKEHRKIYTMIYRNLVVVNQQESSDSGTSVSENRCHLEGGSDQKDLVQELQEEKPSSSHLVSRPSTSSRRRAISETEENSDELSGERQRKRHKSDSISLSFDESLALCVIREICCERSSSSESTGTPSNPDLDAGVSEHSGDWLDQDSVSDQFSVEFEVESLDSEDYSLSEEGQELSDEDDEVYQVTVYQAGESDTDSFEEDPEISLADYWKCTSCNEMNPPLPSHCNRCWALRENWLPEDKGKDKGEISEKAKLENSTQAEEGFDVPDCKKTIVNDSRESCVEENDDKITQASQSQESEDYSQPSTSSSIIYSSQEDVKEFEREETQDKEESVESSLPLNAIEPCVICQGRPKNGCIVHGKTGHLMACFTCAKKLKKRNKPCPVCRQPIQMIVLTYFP
HIF-2a inh conf = HIF-2a reporter inhibitor retest, confirmation, luminescence, 786-0 RCC cells; shares compounds with HIF-2a inh; HIF-2a luciferase reporter luminescence, overnight; inhibition, % at 18.8 µM; 56% of 1,800 active;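 active means mean inhibition across four replicates of at least 40 percent at the single tested concentration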
HIF-1a cs = HIF-1a luciferase reporter signal reduction – MiaPaCa-2 cells, single concentration, counter-screen for HIF-2a inhibitor project, confirmation | inhibition, % at 18.8 µM | 72% of 1,800 active | shares compounds with HIF-2a inh | AID 651589, 2012 | MiaPaCa-2 HIF-1a luciferase reporter, desferoxamine, overnight;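 active means mean inhibition of the reporter signal across four replicates at the single tested dose of 50% or more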
Large screens that a line does not name were inactive (follow-up assays come after a bar, where shown). The list is not random: actives were taken first. Their share in the collection is about 2.8%.

O=C1OCCC1NC1=NCCC1 (stereo not drawn)	none
C[C@H]1CC[C@@H]2[C@@H](C)[C@H]3[C@H](C[C@H]4[C@@H]5CC=C6C[C@@H](O[C@@H]7O[C@H](CO)[C@H](O)[C@H](O[C@@H]8O[C@H](CO)[C@@H](O)[C@H](O)[C@H]8O)[C@H]7O[C@@H]7O[C@@H](C)[C@H](O)[C@@H](O)[C@H]7O)CC[C@]6(C)[C@H]5CC[C@]34C)N2C1	HIF-2a inh 87 | HIF-2a inh conf inactive | HIF-1a cs 68
COc1cc2c(cc1/C=C/[N+](=O)[O-])OCO2	Peg3 prom inh 109.7, MITF TRPM1 inh 78.6, HIF-2a inh 71.0 | HIF-2a inh conf 78.8 | HIF-1a cs 98.0
C[C@H]1[C@@H](OS(=O)(=O)O)C[C@@H]2C[C@H]([C@@H](O)c3cc(=O)[nH]c(=O)[nH]3)NC3=NC[C@H]1N32	Peg3 prom inh 96.7, MITF TRPM1 inh 74.0, CF NFkB block 76.1, HIF-2a inh 53.7, Shn3 inh set2 97.9 | HIF-2a inh conf inactive | HIF-1a cs 105.3
CCOC(=O)[C@]12Cc3cc(C)ccc3[C@H]1N(C1CCCCC1)C(=O)c1ccccc12	HIF-2a inh 88 (no result: Peg3 prom inh, MITF TRPM1 inh, KKLEB tox, CF NFkB block, Shn3 inh set2) | HIF-2a inh conf 97 | HIF-1a cs 106
N=c1c[n+](CC23CC4CC(CC(C4)C2)C3)[n-]o1	none
O=C(Nc1ccc(OC(=O)N2CCCCC2)cc1)N1CCOCC1	MITF TRPM1 inh 66, HIF-2a inh 72 | HIF-2a inh conf 76 | HIF-1a cs 51
